HT1080 IDH1KD tx: qHTS for induction of synthetic lethality in tumor cells producing 2HG: qHTS for the HT-1080-IDH1KD cell line. AID 686971, 2013. actives 2% (n = 360,000). HT-1080 IDH1 knockdown viability, ATP luminescence, 48 h. Potency, µM (titrated, usually from 46.1 µM), for the others: at the highest dose activity, negative = toxicity, hits mostly cytotoxic;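 further: potency means the concentration at half of the fitted maximal effect; 0% = DMSO wells and -100% = cell-free medium wells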
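Luminescent ATP read-out (CellTiter-Glo, 10 min at room temperature) after 48 h compound exposure at 37 °C gave viability of IDH1-knockdown HT-1080 cells. Activity was normalised to DMSO and cell-free wells, then fitted as concentration-response curves.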
IL1B secr inh: qHTS for Inhibitors of Inflammasome Signaling: IL-1-beta AlphaLISA Primary Screen; THP-1 LPS/ATP IL-1B secretion, AlphaLISA, 16 h; active compounds read low; activity change, % at 57.5 µM; actives 4.7% (n = 360,000); in the data active means activity change below about -50%; inconclusive means mostly about -30% to -49%
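THP-1 cells pretreated 1 hr with compounds (up to 57.5 uM final), then stimulated with LPS (250 ng/mL final) plus ATP (1.25 mM final); secreted IL-1B measured by AlphaLISA after 16 hr, decreased signal indicating inhibition.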
TDP1 cell CPT: qHTS for Inhibitors of human tyrosyl-DNA phosphodiesterase 1 (TDP1): qHTS in cells in presence of CPT; chicken DT40 Tdp1-/-;hTDP1 cells + 20 nM CPT, ATP luminescence, 48 h; Potency, µM (titrated, usually from 46.2 µM), without a hit: top-dose activity change, negative = growth inhibition, hits mostly inhibitors; actives 12% (n = 420,000); further: potency means the concentration at half of the fitted maximal effect; nearly all actives have a fitted effect of over 55% in size
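Cell growth measured by CellTiter-Glo luminescence after a minimum 48 h, 37 C compound exposure with 20 nM CPT in Tdp1-knockout DT40 cells stably expressing hTDP1, seeded 400/well; qHTS titration format.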
DT40 TDP1 no CPT: qHTS for Inhibitors of human tyrosyl-DNA phosphodiesterase 1 (TDP1): qHTS in cells in absence of CPT; DT40 Tdp1-/- hTDP1 cells, no CPT, ATP luminescence, 48 h; Potency, µM (series often up to 46.2 µM), inactives show at the top dose activity change, negative = growth inhibition, actives largely listed as inhibitors; actives 15% (n = 420,000); further: potency means the concentration at half of the fitted maximal effect; nearly all actives have a fitted effect of over 55% in size
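Cells were dispensed at 400 per well, compounds added by pin tool, plates incubated ≥48 hr at 37 °C, then CellTiter-Glo added for 30 min at room temperature before luminescence reading. Line: DT40 Tdp1-/- complemented with hTDP1; camptothecin omitted.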
HT1080NT lethal: qHTS for induction of synthetic lethality in tumor cells producing 2HG: qHTS for the HT-1080-NT fibrosarcoma cell line | actives 1.6% (n = 360,000) | Potency, µM (titrated, usually from 46.1 µM), without a hit: at the highest dose activity, negative = less viability, actives largely listed as cytotoxic | HT-1080-NT fibrosarcoma viability, CellTiter-Glo ATP luminescence, 48 h | AID 686970, 2013;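 further: NT is the 2HG producing partner of a matched IDH1 knockdown line; potency means the concentration at half of the fitted maximal effect; 0% = DMSO-treated cells and -100% = media-only wells without cells; nearly all actives have a fitted effect of over 55% in size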
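HT-1080-NT; 750 cells/well; 5% FBS RPMI; 48 h compound, 37 degrees C; CellTiter-Glo luminescence; curve fitting and curve-class assignment.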
The depositor's hits bear a star; [ ] = remark or other dose. An excerpt weighted towards active compounds, which were near 19% of everything screened. Unless noted, the call rests on the fitted dose curve; in most records, active means well fitted curve in the direction sought with a large enough effect; inconclusive means small, poorly fitted or top-dose-only effect, or another doubt; inactive means no such curve, though single readings can be large; an effect the other way counts as inactive or inconclusive. Unless noted, on the % scale 0 is the no-effect control and ±100 the full control effect.

Results for S=c1[nH]nc(CN2CCCC2)n1Cc1ccccc1 ?
HT1080 IDH1KD tx: 2%; IL1B secr inh: 3; TDP1 cell CPT: -6%; DT40 TDP1 no CPT: 0%; HT1080NT lethal: 0%

Results for COc1ccc(CNC(=O)c2ccc(-c3nc(CSc4ccc(C)cc4)c(C)o3)cc2)cc1OC ?
TDP1 cell CPT: -22%; DT40 TDP1 no CPT: -26%

What do the screens show for `O=C(/C=C/c1ccco1)Nc1cccc(NC(=O)/C=C/c2ccco2)n1`?
HT1080 IDH1KD tx: 12%; IL1B secr inh: 10; TDP1 cell CPT: 23µM*; DT40 TDP1 no CPT: 21µM*; HT1080NT lethal: 0%

How did CCc1nc2ccc(C(=O)Nc3ccc4c(c3)OCC(=O)N4)cn2c1N(C)Cc1nccn1C do in these assays?
HT1080 IDH1KD tx: 12%; IL1B secr inh: -24; TDP1 cell CPT: inconclusive; DT40 TDP1 no CPT: inconclusive; HT1080NT lethal: 17%

How did CC(C)(C)OC(=O)C[C@@H]1C/C=C\C[C@H](CC(=O)N[C@H](CO)Cc2ccccc2)C(=O)N[C@@H](Cc2ccccc2)COC1=O do in these assays?
HT1080 IDH1KD tx: 1%; IL1B secr inh: -11; TDP1 cell CPT: inconclusive; DT40 TDP1 no CPT: inconclusive; HT1080NT lethal: 0%

What do the screens show for `COc1cccc(NC(=O)c2sc3nc(N4CCOCC4)c4c(c3c2N)CC(C)(C)OC4)c1`?
TDP1 cell CPT: 5.8µM*; DT40 TDP1 no CPT: 6.5µM*

Results for CC(=O)Nc1cc([N+](=O)[O-])cc(NC(C)=O)c1NC(C)=O ?
TDP1 cell CPT: 7.1µM*; DT40 TDP1 no CPT: inconclusive

What do the screens show for `CS(=O)(=O)N1CCc2cc(C(=O)Nc3ccccc3Cl)ccc21`?
HT1080 IDH1KD tx: 21%; IL1B secr inh: inconclusive; TDP1 cell CPT: -19%; DT40 TDP1 no CPT: -19%; HT1080NT lethal: 23%

How did CC1=NN(C(=O)c2csc(C(C)C)c2)C(O)(C(F)(F)F)C1 (configuration not stated) do in these assays?
HT1080 IDH1KD tx: 4%; IL1B secr inh: 12; TDP1 cell CPT: 0.73µM*; DT40 TDP1 no CPT: 1µM*; HT1080NT lethal: 1%

What do the screens show for `CC(C)N(C(=O)[C@H]1CC(CC(=O)NCCC2=CCCCC2)C(=O)N2CCc3c([nH]c4ccccc34)[C@]12C)C(C)C` (some centres not stated)?
HT1080 IDH1KD tx: 3%; IL1B secr inh: inconclusive; TDP1 cell CPT: inconclusive; DT40 TDP1 no CPT: inconclusive; HT1080NT lethal: 2%

What do the screens show for `COc1ccc(OCCC(=O)OCC(=O)Nc2cccc(S(=O)(=O)N3CCCCC3)c2)cc1`?
HT1080 IDH1KD tx: inconclusive; IL1B secr inh: -96*; TDP1 cell CPT: inconclusive; DT40 TDP1 no CPT: inconclusive; HT1080NT lethal: -11%

What do the screens show for `NC(=O)CCCn1c(C(=O)c2cc(Cl)c(N)c(Cl)c2)c2ccc(C(F)(F)F)cc2[n+]1[O-]`?
HT1080 IDH1KD tx: 0%; IL1B secr inh: -16; TDP1 cell CPT: inconclusive; DT40 TDP1 no CPT: 18µM*; HT1080NT lethal: 0%

How did CCc1nnc(NC(=O)CCN(c2cc(C)cc(C)c2)S(=O)(=O)c2ccc(Cl)cc2)s1 do in these assays?
HT1080 IDH1KD tx: -8%; IL1B secr inh: 89; TDP1 cell CPT: inconclusive; DT40 TDP1 no CPT: 18µM*; HT1080NT lethal: 1%

How did C=CCNC(=O)c1ccc2c(=O)n(CCCN3CCCC3=O)c(=S)[nH]c2c1 do in these assays?
HT1080 IDH1KD tx: 5%; IL1B secr inh: -14; TDP1 cell CPT: 12%; DT40 TDP1 no CPT: 2%; HT1080NT lethal: 4%

Results for Cc1ccc(Nc2ccc(N3CCN(C(=O)c4ccc([N+](=O)[O-])cc4Cl)CC3)nn2)cc1 ?
TDP1 cell CPT: 21µM*; DT40 TDP1 no CPT: 18µM*

How did Cc1ccc2nc(SCC(=O)Nc3cc(C(C)(C)C)nn3-c3ccccc3)[nH]c2c1 do in these assays?
HT1080 IDH1KD tx: inconclusive; IL1B secr inh: -13; TDP1 cell CPT: inconclusive; DT40 TDP1 no CPT: -1%; HT1080NT lethal: -24%

Results for O=C(CC1SC(=O)NC1=O)Nc1ccc(Cl)cc1 (configuration not stated) ?
HT1080 IDH1KD tx: -10%; IL1B secr inh: 1; TDP1 cell CPT: 3.3µM*; DT40 TDP1 no CPT: 9.2µM*; HT1080NT lethal: -4%

How did O=C(CSc1ccc(Cl)cc1)NNC(=O)c1ccncc1 do in these assays?
HT1080 IDH1KD tx: 3%; IL1B secr inh: 9; TDP1 cell CPT: -15%; DT40 TDP1 no CPT: 5%; HT1080NT lethal: -2%

How did NC(Cc1ccc(C(F)(F)F)cc1)c1csc(NC(=O)Nc2ccccc2Oc2ccccc2)n1 (configuration not stated) do in these assays?
HT1080 IDH1KD tx: -6%; IL1B secr inh: -60*; TDP1 cell CPT: inconclusive; DT40 TDP1 no CPT: 18µM*; HT1080NT lethal: inconclusive

Results for COc1ccccc1NS(=O)(=O)c1cccc(C(=O)NCC(c2cccs2)N(C)C)c1 (configuration not stated) ?
HT1080 IDH1KD tx: -1%; IL1B secr inh: 10; TDP1 cell CPT: inconclusive; DT40 TDP1 no CPT: -17%; HT1080NT lethal: -4%[9.24 µM]

What do the screens show for `O=C(CNC(=O)c1ccc(F)cc1)OCc1cc(=O)n2nc(C3CCCCC3)sc2n1`?
TDP1 cell CPT: -2%; DT40 TDP1 no CPT: -1%

Results for Cc1cccc(CSc2ncc(CO)n2C)c1 ?
HT1080 IDH1KD tx: -1%; IL1B secr inh: -20; TDP1 cell CPT: -11%; DT40 TDP1 no CPT: inconclusive; HT1080NT lethal: -7%

What do the screens show for `NC(Cc1ccc(C(F)(F)F)cc1)c1csc(Nc2cnccn2)n1` (configuration not stated)?
HT1080 IDH1KD tx: inconclusive; IL1B secr inh: inconclusive; TDP1 cell CPT: 6.5µM*; DT40 TDP1 no CPT: 5.8µM*; HT1080NT lethal: inconclusive

How did CN(C)c1ccc(C=O)cc1 do in these assays?
TDP1 cell CPT: -8%; DT40 TDP1 no CPT: 10%

How did C/C(=C(\CCOC(=O)c1ccccc1)SS/C(CCOC(=O)c1ccccc1)=C(/C)N(C=O)Cc1cnc(C)nc1N)N(C=O)Cc1cnc(C)nc1N do in these assays?
TDP1 cell CPT: 27µM*; DT40 TDP1 no CPT: inconclusive

Compound activity from PubChem.
